Compound activity: PubChem BioAssay, several laboratories
Rows were chosen to be rich in hits. Some 3.8% of all compounds tested hit in one or more screens of this group.
PfHsp90 set2: inhibits growth of yeast expressing Plasmodium falciparum Hsp90 | S. cerevisiae expressing PfHsp90, BacTiter-Glo ATP, 48 h; yeast lacking PDR1 and PDR3 efflux regulators | inhibition, % at 9.4 µM | 310,000 tested, 0.32% active;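 active means every replicate shows inhibition above about 80%, whatever the replicate mean, limit read from the data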;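 further: 0% = DMSO neutral controls and 100% = 20 µM radicicol positive controls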
tim10-1 inh: inhibits growth of tim10-1 mutant yeast; S. cerevisiae tim10-1 ts strain growth, BacTiter-Glo, 24 h; inhibition, % at 20 µM; 330,000 tested, 2.2% active;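 active means inhibition of at least 40%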;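 further: mutant grown at 25 °C; 0% = DMSO wells with yeast and 100% = wells holding no yeast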
B2AR ag: agonists of human beta-2 adrenergic receptor inducing internalization. 340,000 tested, 0.43% active. AID 504454. response, % (concentration not given with the values). Am2.2-beta2AR cells, FAP receptor internalization, flow cytometry;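 active means response above a set limit, near 3 SD of response in nonfluorescent compounds, cut at about 42% in these data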
Target sequence (P07550 whole entry, looked up): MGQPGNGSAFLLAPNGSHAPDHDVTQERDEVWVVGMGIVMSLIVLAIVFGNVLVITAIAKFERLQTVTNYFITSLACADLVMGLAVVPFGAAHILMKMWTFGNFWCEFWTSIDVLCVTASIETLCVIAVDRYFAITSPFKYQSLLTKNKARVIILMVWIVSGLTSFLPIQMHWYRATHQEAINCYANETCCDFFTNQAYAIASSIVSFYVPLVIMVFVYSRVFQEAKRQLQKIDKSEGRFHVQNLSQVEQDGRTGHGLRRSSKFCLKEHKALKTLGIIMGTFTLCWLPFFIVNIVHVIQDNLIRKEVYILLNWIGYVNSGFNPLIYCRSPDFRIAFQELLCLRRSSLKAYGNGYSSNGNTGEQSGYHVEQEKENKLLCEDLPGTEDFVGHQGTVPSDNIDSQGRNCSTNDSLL
tim23-1 inh: inhibits growth of tim23-1 mutant yeast. S. cerevisiae tim23-1 growth, BacTiter-Glo luminescence, 24 h. inhibition, % at 20 µM. 330,000 tested, 1.3% active;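 active means growth inhibition of the mutant yeast at or above 50%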;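 further: temperature-sensitive mutant grown at 25 °C; plate controls were DMSO-treated mutant yeast for no effect and medium wells lacking yeast for full effect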
TIM10 inh: TIM10 yeast growth inhibition | inhibition, % at 10 µM | S. cerevisiae TIM10 strain growth, BacTiter-Glo luminescence, 24 h | 330,000 tested, 1.4% active | AID 463195;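 active means inhibition of 40% or more at the single tested concentration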;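 further: wild-type TIM10 isogenic control strain grown at permissive 25 °C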
B2AR ag CP1: agonists of human beta-2 adrenergic receptor; shares compounds with B2AR ag; Am2.2-beta2AR cells, FAP surface receptor, flow cytometry; stronger effect = lower value; percent response (surface receptor), % at 10 µM; 1,100 tested, 25% active;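 active means surface receptor percent response at or below 58%, roughly 3 SD from nonfluorescent compounds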
B2AR FAP counter: flagged in Am2.2 fluorescence counterscreen for beta-2AR agonists; calls only at 10 µM; Am2.2 cells, FAP fluorogen flow cytometry; stronger effect = lower value; shares compounds with B2AR ag; 1,100 tested, under 10 active; AID 588765;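 active means percent response below a set limit in fluorescence channel 1 and below 50% in channel 8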
Starred values were filed as active, the others as inactive; i = inactive; / = no result given; + = active, no number; ! = not active in a repeat.

SMILES | PfHsp90 set2 | tim10-1 inh | B2AR ag | tim23-1 inh | TIM10 inh | B2AR ag CP1 | B2AR FAP counter
COc1ccc(-n2c(SCC(N)=O)nnc2-c2ccc(NS(=O)(=O)c3ccc(C)cc3)cc2)cc1 | / | 11 | 55* | -5 | 17 | 106 | i
Cn1cc(/C=C2\SC(=O)N(c3ccccc3)C2=O)c2ccccc21 | 7 | 34 | -10 | 14 | -2 | / | /
CCOc1ncccc1C(=O)Nc1ccc(-c2ccc3nnc(C)n3n2)cc1 | -3 | -1 | 44* | -12 | 14 | 107 | i
O=C(CSc1nc(=O)n2ccccc2n1)N1CCN(c2ccccc2)CC1 | / | 6 | -6 | -5 | 2 | / | /
COc1cccc2c1C(=O)c1c(O)c3c(c(O)c1C2=O)C[C@@](O)(C(=O)CO)C[C@@H]3O[C@H]1C[C@H](N)[C@@H](O)[C@H](C)O1 | -30 | -13 | -34 | 36 | -20 | / | /
Cc1cccc(-n2ccc(=O)c(C(=O)Nc3ccc(S(=O)(=O)Nc4nccs4)cc3)n2)c1 | -9 | 23 | 0 | 4 | -4 | / | /
CCOC(=O)c1nnn(CC(=O)Nc2cccc(Cl)c2C)c1C(=O)OCC | 2 | 11 | 70* | 10 | 2 | 101 | i
Cc1cc2c(NCc3ccccc3)ncnc2s1 | 2 | 16 | -5 | 18 | -6 | / | /
O=C(O)CCCCCNC(=O)c1cccc(Br)c1 | / | 7 | 4 | 2 | 6 | / | /
COc1ccc(C[C@H]2CN3C(=NC[C@@H]3Cc3ccc(O)cc3)N2CCNC(=O)c2ccc(C)c(Br)c2)cc1 | 9 | 1 | 47* | 14 | 1 | 94 | i
CC1CCCCN1C(=O)c1ccc(C(=O)c2ccccc2)cc1 (centres undefined) | -6 | 29 | -12 | 41 | 12 | / | /
COc1ccc(-c2onc3ccc(C(=O)/C=C/N(C)C)cc23)cc1 | -37 | 34 | 12 | 31 | 35 | / | /
COc1cc(OC)cc(C(=O)N2CCC(N3CCCCCC3)CC2)c1 | 10 | 10 | 14 | 12 | -3 | / | /
CC(C)OCCCNC(=O)c1c(N)n(/N=C/c2ccccn2)c2nc3ccccc3nc12 | -62 | 9 | -4 | 8 | 8 | / | /
COc1cc(CNCCc2c[nH]c3ccccc23)ccc1OCc1ccc(F)cc1 | 6 | 5 | 72* | 4 | 24 | 56* | i
O=C(/C=C/c1ccc(Cl)c(Cl)c1)N1CCOCC1 | 11 | 6 | 0 | 6 | -17 | / | /
c1ccc(CN2CCN(c3nc(NCc4ccco4)c4ccccc4n3)CC2)cc1 | 1 | 9 | 9 | -1 | 5 | 102 | i
O=C(CNc1cccc2ccccc12)N/N=C/c1ccc[nH]1 | 14 | -13 | 5 | -5 | 7 | / | /
Cc1nnc(Nc2ccc(Cl)cc2)s1 | -3 | 9 | -3 | 14 | 15 | / | /
Cc1cccc(NC(=O)c2cc(-c3cccnc3)nc3c(C)cccc23)n1 | -57 | 32 | 75* | 21 | 6 | 129 | i
CCS(=O)(=O)CCn1c([N+](=O)[O-])cnc1C | 2 | 3 | 2 | 12 | 4 | 102 | i
CC(C)c1ccc(NC(=O)C(c2ccc3c(c2)OCO3)N2CCC3(CC2)OCCO3)cc1 (centres undefined) | -5 | 27 | 8 | 13 | 26 | 127 | i
CCN(CC)CCN(C(=O)c1ccc2c(c1)CCCC2)c1nc2ccc(F)cc2s1 | 2 | 18 | 13 | 38 | 18 | / | /
CCOc1ccccc1N1CC(C(=O)Nc2cc(Cl)ccc2-n2cncn2)CC1=O (centres undefined) | -26 | -3 | -1 | -12 | 1 | / | /
O=C(COC(=O)c1ccccc1C(=O)c1ccc(Cl)c([N+](=O)[O-])c1)NC1CCCCCC1 | / | 28 | 53* | 14 | 29 | 9.7* | i
SMILES | PfHsp90 set2 | tim10-1 inh | B2AR ag | tim23-1 inh | TIM10 inh | B2AR ag CP1 | B2AR FAP counter
Cc1ccc(NC(=O)c2cnc(N3CCN(c4ccccn4)CC3)c3ccccc23)c(Br)c1 | -36 | / | 23 | / | / | / | /
COc1ccc(S(=O)(=O)Cc2ccc(C(=O)NC3CCCCCC3)o2)cc1 | 33 | 22 | 1 | 22 | -2 | / | /
O=C(CN1CCCCC1)Nc1nnc(-c2ccccc2)s1 | / | 12 | 0 | 4 | -13 | / | /
Cn1nnnc1Sc1ncnc2scc(-c3ccc(Cl)cc3)c12 | -4 | 6 | 85* | 46 | 13 | 6.3* | i
CCOc1ccc(C=NN2CCCCCC2)cc1OCC | -13 | / | -5 | / | / | / | /
COc1ccccc1C=CC(=O)C=Cc1ccccc1OC | -16 | / | 14 | / | / | / | /
Cc1ccc(C(=O)Nc2cccc(C(F)(F)F)c2)cc1NC(=O)c1csc(-c2ccncc2)n1 | -17 | -9 | 91* | 1 | -1 | 36*! | +!
O=C(Cc1ccccc1)Nc1ccc(N2CCN(Cc3ccccc3F)CC2)cc1 | / | 4 | -5 | 4 | -9 | / | /
CSCCC(NC(=O)c1ccc(Cl)cc1Cl)C(=O)NCC(c1cccs1)N(C)C (centres undefined) | -15 | / | -7 | / | / | / | /
O=C(CCCCCn1c(=S)[nH]c2ccccc2c1=O)NCc1ccc2c(c1)OCO2 | -6 | 6 | 113* | -23 | -17 | 29* | i
COc1ccc(S(=O)(=O)N2CCN(Cc3cccnc3)CC2)cc1 | 15 | -15 | -5 | 0 | 0 | / | /
COC(=O)c1ccc(NC(=O)COc2ccc(S(=O)(=O)N3CCCCC3)cc2)cc1 | 11 | 25 | 87* | -10 | 2 | 9.0* | i
CC(/C=C/c1ccccc1)=N\NC(N)=S | / | 29 | -6 | 0 | 16 | 91 | i
Oc1ccccc1Nc1nc(NCc2ccco2)c2ccccc2n1 | -11 | -15 | 51* | -12 | -41 | 23* | i
O=C(COc1ccc(S(=O)(=O)N2CCOCC2)cc1)Nc1ccc(Cl)c(C(F)(F)F)c1 | 4 | 12 | -4 | 9 | 22 | 114 | i
CC(=O)Nc1ccc2c(c1)Cc1ccc(Cl)cc1-2 | -8 | / | 2 | / | / | / | /
CC(=O)N(Cc1ccc(F)cc1)c1cccc(C)c1C | 23 | 15 | -2 | 5 | 15 | / | /
CCN1CCC(O)(C(C(=O)O)c2ccccc2)CC1 (centres undefined) | -5 | / | 5 | / | / | / | /
CC(=O)c1c(C)[nH]c(C(=O)OCC(=O)c2ccc(C)s2)c1C | / | 3 | -5 | 22 | 17 | / | /
C=CCc1ccc(OCCOc2ccc(/C=N/n3cnnc3)cc2OCC)c(OC)c1 | / | 11 | 57* | -13 | 15 | 33* | i
CCC(C)NC(=O)c1c(N)n(/N=C/c2cccnc2)c2nc3ccccc3nc12 (centres undefined) | -17 | 28 | 48* | 35 | 15 | 84 | i
